# The sample as a whole holds a higher share of hits than the screen did.
# Shiga inhibitor – blocks Shiga toxin action in Vero cells. 9.2% of 290,000 active. Vero cells, Shiga toxin protein synthesis inhibition reporter. inhibition, % at 38.7 µM; in the data active = inhibition mostly above about 28%, no sharp cut-off; inactive = mostly below about 43%; note: 0% is about no effect
# Giardia FBPA inh-1 – blocks Giardia fructose-bisphosphate aldolase activity; A8B2U2; purified Giardia FBPA; Potency, µM (highest dose often 59.6 µM), for the others: at the highest dose activity, negative = inhibition, hits mostly inhibitors; 0.71% of 290,000 active; AID 2451; note: potency is the fitted concentration of half-maximal effect; % is set by controls: 0 for no effect and ±100 for the full control effect; nearly all actives have a fitted effect of over 55% in size
#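 40 nM FBPA preincubated 10 min at RT with compound (up to 57.5 uM final), then substrate plus GAPDH/TPI/NAD/arsenate coupling and diaphorase/resazurin added. Fluorescence read after 20 min at RT, 525/598 nm.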
# Tb PYK inh – blocks Trypanosoma brucei pyruvate kinase; Q57TT1; TbPYK enzyme, Kinase-Glo Plus ATP luminescence, 45 min; Potency, µM (doses to about 76.8 µM), inactives show at the top dose activity, negative = inhibition, actives largely listed as inhibitors; 0.12% of 410,000 active; note: potency is the fitted concentration of half-maximal effect; % is set by controls: 0 for no effect and ±100 for the full control effect; nearly all actives have a fitted effect of over 50% in size
#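 TbPYK + substrate in 50 mM TEA pH 7.2, 100 mM KCl, 10 mM MgCl2, 0.05% BSA, 0.01% Tween-20; cpd pinned; ADP 130 uM final; 45 min RT; Kinase-Glo Plus 10 min; luminescence endpoint.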
# Sm TGR inh – S. mansoni TGR enzyme inhibition; Q962Y6; purified TGR, DTNB reduction, TNB absorbance 405 nm; Potency, µM (doses to about 114 µM), inactives show top-dose activity change, negative = inhibition, usual class: inhibitors; 3% of 360,000 active; AID 485364; note: potency is the fitted concentration of half-maximal effect; % is set by controls: 0 for no effect and ±100 for the full control effect; nearly all actives have a fitted effect of over 60% in size
#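 First, TGR (20 nM dispensed) and NADPH were mixed with compound. Second, a 15 min room-temperature incubation followed. Third, further NADPH and then DTNB were added to start the reaction. Finally, TNB absorbance was monitored kinetically.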
# LmPK inhibitor – inhibitors of Leishmania mexicana pyruvate kinase; 0.37% of 290,000 active; purified LmPK, Kinase-Glo ATP luminescence, 1 h; Potency, µM (top dose mostly 57.5 µM), for the others: at the top dose activity change, negative = inhibition, usual class: inhibitors; AID 1721; Q27686; note: potency is the fitted concentration of half-maximal effect; % is set by controls: 0 for no effect and ±100 for the full control effect
# Target sequence (Q27686 whole entry, looked up): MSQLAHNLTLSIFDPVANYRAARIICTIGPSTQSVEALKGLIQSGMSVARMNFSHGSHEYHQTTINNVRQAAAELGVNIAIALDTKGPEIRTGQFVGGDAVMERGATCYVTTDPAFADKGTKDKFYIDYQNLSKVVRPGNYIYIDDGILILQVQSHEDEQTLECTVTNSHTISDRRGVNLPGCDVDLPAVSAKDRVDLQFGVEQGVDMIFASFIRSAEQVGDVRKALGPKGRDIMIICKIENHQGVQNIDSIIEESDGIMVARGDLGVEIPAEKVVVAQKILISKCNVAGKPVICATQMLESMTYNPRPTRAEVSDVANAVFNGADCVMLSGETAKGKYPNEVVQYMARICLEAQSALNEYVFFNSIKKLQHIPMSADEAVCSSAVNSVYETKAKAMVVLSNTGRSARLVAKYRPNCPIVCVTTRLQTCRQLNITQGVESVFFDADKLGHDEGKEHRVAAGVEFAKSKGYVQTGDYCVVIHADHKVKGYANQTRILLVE
#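 ATP generated from ADP (0.1 mM) and PEP (0.5 mM) by 0.1 nM LmPK over 1 h at room temperature (pH 7.2 imidazole buffer) was detected by coupled luciferase luminescence. Values were normalized to uninhibited and no-enzyme wells.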
# CHX counter – counter-screen for Shiga toxin inhibitors: cycloheximide protein synthesis inhibition; AID 2314; cell reporter, cycloheximide protein synthesis inhibition counterscreen; 12% of 300,000 active; max response, %; in the data active = max response mostly above about 13%, no sharp cut-off; inactive = mostly below about 14%; note: read at 38.3 µM for the half of the compounds with a filed dose; 0% is about no effect
# Giardia growth – Giardia lamblia growth inhibition. shares compounds with Giardia FBPA inh-1. Giardia lamblia trophozoite growth inhibition. Potency, µM (top dose mostly 57.5 µM), for inactives: at the highest dose activity change, negative = inhibition, hits mostly inhibitors. 5% of 1,500 active. AID 2785;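 note: potency is the fitted concentration of half-maximal effect; trophozoites exposed to compound for 48 h at 37 °C; % is set by controls: 0 for no effect and ±100 for the full control effect; nearly all actives have a fitted effect of over 70% in size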
# Mammal cell tox – counter-screen for Giardia aldolase inhibitors: mammalian cell toxicity. Potency, µM (doses to about 57.5 µM), for inactives: top-dose viability change, negative = toxicity, actives largely listed as inhibitors. shares compounds with Giardia FBPA inh-1. mammalian cell viability counter-screen, qHTS. AID 2786. 4% of 1,500 active;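 note: Chinese hamster ovary cells used as mammalian cytotoxicity surrogate; viability measured as cellular ATP by luminescence; potency is the fitted concentration of half-maximal effect; compound exposure lasted 48 h before reading; % is set by controls: 0 for no effect and ±100 for the full control effect; nearly all actives have a fitted effect of over 60% in size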
# Giardia FBPA inh-2 – confirmation of Giardia fructose-bisphosphate aldolase inhibitors; shares compounds with Giardia FBPA inh-1; purified Giardia aldolase enzyme activity, qHTS; Potency, µM (highest dose often 57.5 µM), for inactives: at the highest dose activity change, negative = inhibition, most hits filed as inhibitors; 5% of 1,500 active; AID 2787; note: potency is the fitted concentration of half-maximal effect; % is set by controls: 0 for no effect and ±100 for the full control effect; nearly all actives have a fitted effect of over 45% in size
# Rabbit FBPA inh – rabbit FBP aldolase inhibition by Giardia aldolase hits. shares compounds with Giardia FBPA inh-1. Rabbit muscle FBPA enzyme inhibition, selectivity counter-screen. AID 2794. 4% of 1,500 active. Potency, µM (series often up to 57.5 µM), for the others: top-dose activity, negative = inhibition, actives largely listed as inhibitors; note: potency is the fitted concentration of half-maximal effect; % is set by controls: 0 for no effect and ±100 for the full control effect; nearly all actives have a fitted effect of over 60% in size
# Target sequence (P00883 whole entry, looked up): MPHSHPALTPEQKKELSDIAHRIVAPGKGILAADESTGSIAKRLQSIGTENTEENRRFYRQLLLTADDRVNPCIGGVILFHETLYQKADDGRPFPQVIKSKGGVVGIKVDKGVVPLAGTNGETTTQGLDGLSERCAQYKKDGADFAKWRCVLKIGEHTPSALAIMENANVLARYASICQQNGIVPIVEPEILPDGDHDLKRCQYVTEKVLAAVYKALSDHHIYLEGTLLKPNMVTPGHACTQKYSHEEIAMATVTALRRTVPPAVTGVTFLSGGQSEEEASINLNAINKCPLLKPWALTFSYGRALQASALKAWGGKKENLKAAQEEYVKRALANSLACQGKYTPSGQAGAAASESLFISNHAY
# GAPDH coupling – GAPDH inhibition flagged for Giardia aldolase hits; shares compounds with Giardia FBPA inh-1; GAPDH coupling enzyme counterscreen, biochemical, qHTS; Potency, µM (series often up to 57.5 µM), without a hit: at the top dose activity change, negative = inhibition, actives largely listed as inhibitors; 6% of 1,500 active; AID 2795; note: potency is the fitted concentration of half-maximal effect; % is set by controls: 0 for no effect and ±100 for the full control effect; nearly all actives have a fitted effect of over 55% in size
# * marks the source's active call; other numbers are inactive results; u = inconclusive; x = no result given; [ ] = another dose, or the depositor's remark. Unless noted, calls come from the whole dose curve; as a rule, active = well fitted curve in the direction sought with a large enough effect; inconclusive = small, poorly fitted or top-dose-only effect, or another doubt; inactive = no such curve, though single readings can be large; an effect the other way counts as inactive or inconclusive.
SMILES,Shiga inhibitor,Giardia FBPA inh-1,Tb PYK inh,Sm TGR inh,LmPK inhibitor,CHX counter,Giardia growth,Mammal cell tox,Giardia FBPA inh-2,Rabbit FBPA inh,GAPDH coupling
O=C1NC(C(=O)O)=CC(c2ccc([N+](=O)[O-])cc2)N1 (stereo not drawn),-4.2,17.7µM*,-5.7%,-7.9%,0.7%,-2.9,25.3%,19.8%,-9.6%,-12.3%,0.6%
O=C(N/N=C/c1ccccn1)c1ccco1,70.7*,19.9µM*,7.1%,8.6%,0.6%,46.5*,-13.1%,-1.4%,-2.4%,-2.6%,-5.0%
NS(=O)(=O)c1cccc(NC(=S)NC(=O)c2cccc([N+](=O)[O-])c2)c1,1.5,17.7µM*,-0.2%,15.8µM*,-0.2%,2.4,2.9%[10.4 µM],2.2%,0.6%,3.4%,5.3%
CC(=O)c1ccc(NC(=S)NC(=O)c2c(Cl)c(C)nn2C)cc1,-4.3,6.29µM*,2.6%,-2.7%,4.4%,-1.3,u,16.8%,9.5%,13.7%,1.5%
CC(C)Cc1ccc(S(=O)(=O)Nc2cc3c(cc2N2CCOCC2)n(C)c(=O)c(=O)n3C)cc1,x,x,0.0%,-27.3%,x,x,x,x,x,x,x
COC(=O)c1c(-c2ccc(OC)c(OC)c2)csc1N,-10.7,17.7µM*,12.1%,3.0%,3.9%,-0.9,-29.7%,-12.6%,u,-13.3%,-11.7%
O=C(N/N=C/c1ccccn1)c1cccs1,75.5*,12.6µM*,0.0%,1.6%,-5.2%,37.8*,-25.4%,-5.2%,1.1%,-2.4%,-1.3%
Cn1c(=S)c2[nH]c(SCCN3CCCC3)nc2n(C)c1=O,-22.5,11.2µM*,-18.0%,39.8µM*,3.5%,-7.1,11.5%[10.4 µM],18.6%,1.4%,-2.9%,1.7%
NC1=C(O)C(=O)C(c2ccccc2)O1 (stereo not drawn),-4.4,15.8µM*,-11.6%,u,-8.4%,10.9,6.2%[10.4 µM],5.2%,-23.6%,-13.4%,-21.8%
CCOC(=O)c1ccc(NC(=O)C(=O)NCc2ccccn2)cc1,25.4,0.6%,-4.2%,x,-0.3%,16.0,x,x,x,x,x
O=C(c1ccco1)N1CCN(Cc2cccc3ccccc23)CC1,-26.2,15.8µM*,14.2%,3.5%,-2.1%,-2.0,u,-3.5%,3.5%,7.1%,7.5%
O=C(N/N=C\c1ccccn1)c1ccccc1O,120.2*,15.8µM*,1.4%,-1.0%,-6.7%,32.7*,-23.4%,u,-4.0%,-3.7%,-6.7%
COc1ccccc1-c1nc(N(C)C)c2ccccc2n1,x,0.0%,x,x,x,x,x,x,x,x,x
COc1ccc(C(=O)N/N=C/c2ccccn2)cc1OC,24.8,15.8µM*,-1.5%,0.6%,-3.2%,6.9,-14.3%,-3.6%,0.8%,-0.3%,1.1%
CCc1ccc(CN2CCN(C(=O)c3ccco3)CC2)cc1,14.6,28.2µM*,5.0%,0.7%,1.6%,12.1,10.5%,11.3%,9.5%,1.2%,10.6%
CC[C@H](CC[C@H](C)[C@@H]1CC[C@@H]2[C@H]3CC=C4C[C@@H](O)CC[C@]4(C)[C@H]3CC[C@]21C)C(C)C,x,8.5%[21.7 µM],x,x,x,x,x,x,x,x,x
Nc1ncnc(Sc2ncccn2)c1[N+](=O)[O-],-14.5,17.7µM*,-4.8%,2.51µM*,2.1%,-4.5,5.1%[10.4 µM],u,3.5%,-1.7%,17.6%
CC(C)c1nc2ccc(C(=O)NC(C)c3ccccc3)cc2o1 (stereo not drawn),x,x,-9.3%,-3.6%,x,x,x,x,x,x,x
COC(=O)Nc1sc2c(c1C(N)=O)CCC(C)C2 (stereo not drawn),-3.2,8.89µM*,-21.9%,-13.3%,0.5%,-1.7,-13.8%[38.3 µM],8.3%,u,u,u
c1cc(CN2CCCNCCNCCCNCC2)ccc1CN1CCCNCCNCCCNCC1,-8.3,-2.7%,x,x,x,-2.7,x,x,x,x,x
COCCCN1C(=O)c2ccc(C(=O)N3CCN(c4ccccc4OC)CC3)cc2C1=O,10.0,0.7%,3.3%,-21.4%,-5.4%,-1.9,x,x,x,x,x
O=C(O)CC1S/C(=N/N=C/c2ccccn2)NC1=O (stereo not drawn),-3.7,17.7µM*,-2.8%,33.0%,-4.4%,1.5,14.9%,11.9%,17.5%,3.5%,8.1%
O=C(c1ccc(CSc2nc3ccncc3n2Cc2cccc(F)c2)cc1)N1CCCCCC1,x,x,-21.3%,-7.1%,x,x,x,x,x,x,x
CC(C1=C(CCN(C)C)Cc2ccccc21)c1ccccn1 (stereo not drawn),x,x,-6.5%,x,x,x,x,x,x,x,x
CN1CCN(C(=S)NC(=O)c2cccc([N+](=O)[O-])c2)CC1,10.7,1.78µM*,4.8%,-2.7%,1.3%,-1.3,-21.8%[38.3 µM],-16.2%,-4.8%,-0.1%,-1.0%
SMILES,Shiga inhibitor,Giardia FBPA inh-1,Tb PYK inh,Sm TGR inh,LmPK inhibitor,CHX counter,Giardia growth,Mammal cell tox,Giardia FBPA inh-2,Rabbit FBPA inh,GAPDH coupling
Cc1ccc(CSCCC(=O)N2CCN(c3ccc(F)cc3)CC2)cc1,x,x,-1.2%,-21.6%,x,x,x,x,x,x,x
COC(=O)C1(C)NC(c2ccc(Cl)cc2)C2C(=O)N(c3ccccc3)C(=O)C21 (stereo not drawn),-4.7,5.5%,4.8%,u,2.8%,-1.2,x,x,x,x,x
CCCCC(=O)N/N=C/c1c(O)n(-c2cccc3ccccc23)c(=O)[nH]c1=O,3.1,15.8µM*,-0.9%,-18.8%,2.3%,-1.5,90.4%,5.8%,8.7%,-8.7%,2.0%
Cc1oc2c(O)c(O)ccc2c(=O)c1-c1ccccc1,-3.6,11.2µM*,-13.3%,-0.1%,-13.4%,-1.5,6.2%,-0.6%,-27.0%,u,-21.9%
CC(C)N(Cc1ccccc1)C(=O)CSc1nccn1C,-15.7,0.6%,3.2%,0.3%,2.9%,-2.0,x,x,x,x,x
CNc1nc(-c2ccccc2)[n+](-c2ccc(C)cc2)s1,134.7*,12.6µM*,u,-34.1%,22.4µM*,29.8*,u,-15.4%,u,10µM*,5.8%
CCCC1(c2ccccc2)NC(=O)N(CC(=O)Nc2cc(OC)cc(OC)c2)C1=O (stereo not drawn),-8.9,3.2%,5.0%,-15.1%,7.6%,-0.7,x,x,x,x,x

# Source: PubChem (National Center for Advancing Translational Sciences (NCATS))
